Hits are enriched below; roughly 20% of the tested compounds scored in any of these assays.
Cycloheximide cs = counter-screen hit for Shiga toxin inhibitors, cycloheximide. cell reporter, cycloheximide protein synthesis inhibition counterscreen. max response, %. hit rate 12% among 300,000. AID 2314; in the data active = max response mostly above about 13%, no sharp cut-off; inactive = mostly below about 14%; also: read at 38.3 µM for the half of the compounds with a filed dose; 0% is about no effect
Shiga toxin inh = inhibitors of Shiga toxin in Vero cells | AID 2315 | hit rate 9.2% among 290,000 | inhibition, % at 38.7 µM | Vero cells, Shiga toxin protein synthesis inhibition reporter; in the data active = inhibition mostly above about 28%, no sharp cut-off; inactive = mostly below about 43%; also: 0% is about no effect
HCMV inh = human cytomegalovirus inhibition. HFF cells, HCMV-luciferase reporter, 72 h; active compounds read low. activity change, negative = inhibition, % at 57.5 µM. hit rate 4.5% among 410,000. AID 1259415; in the data active = activity change below about -60%; inconclusive = no clear call, values can overlap the other calls; inactive = above about -39%; also: % is scaled to controls: 0 for no effect and ±100 for the full control effect
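Screen run at 2 compound doses on HFFs infected with reporter HCMV, MOI 1 PFU/cell. Luciferase activity from cell lysates at 72 h post infection gave inhibition relative to buffer-only and Salinomycin wells.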
Pf growth 96h = inhibits malaria parasite growth, 96 h | P. falciparum luciferase reporter growth, 96 h | Potency, µM (titrated, usually from 28.7 µM), without a hit: top-dose activity change, negative = inhibition, hits mostly inhibitors | hit rate 6.9% among 320,000; also: potency is read from the fitted curve at half-maximal effect; % is scaled to controls: 0 for no effect and ±100 for the full control effect
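Compounds incubated with erythrocytes infected by luciferase-expressing P. falciparum (2% hematocrit, 0.05% parasitemia final) for 96 hours, 37 C in 5% CO2. Growth inhibition scored as decreased luciferase luminescence.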
Pf growth 48h = P. falciparum growth inhibition at 48 hours (one generation). hit rate 5.9% among 310,000. P. falciparum luciferase growth in erythrocytes, 48 h. AID 504832. Potency, µM (highest dose often 28.7 µM), without a hit: at the top dose activity change, negative = inhibition, actives largely listed as inhibitors; also: potency is read from the fitted curve at half-maximal effect; % is scaled to controls: 0 for no effect and ±100 for the full control effect
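Luminescence readout; reporter = integrated firefly luciferase in P. falciparum. RBC culture at 2% hematocrit, 0.1% parasitemia final, 37 C/5% CO2; decreased signal taken as growth inhibition.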
Active calls of the source: *; ? = inconclusive; · = not tested or not shown; [ ] = remark or other dose. Unless noted, calls follow the shape of the dose curve; as a rule, active = well fitted inhibition curve with a large enough effect; inconclusive = small, poorly fitted or top-dose-only effect, or another doubt; inactive = no such curve, though single readings can be large or run the other way.

SMILES | Cycloheximide cs | Shiga toxin inh | HCMV inh | Pf growth 96h | Pf growth 48h
CC(=O)N1CCc2cc(S(=O)(=O)Nc3ccc(C)cc3)ccc21 | 2 | 9 | -64* | -26% | 13%
CC(C)(C)[C@H]1COC(=O)[C@H](NC(=O)OCC2c3ccccc3-c3ccccc32)C/C=C\C[C@@H](CC(=O)N(CCO)Cc2ccccc2)C(=O)N1 | · | · | 3 | · | ·
C=CCOc1ccc(CNc2nn[nH]n2)cc1 | -6 | -9 | 9 | · | 4%
CCOc1ccc2c(c1)c(=O)c(C(=O)c1ccccc1)cn2Cc1ccccc1F | · | · | -8 | · | ·
O=[N+]([O-])c1cccc(COc2ccccc2CN2CCOCC2)c1 | · | · | -10 | · | ·
COc1cccc(C2C(C(=O)Nc3ccc(Cl)cc3)=C(C)Nc3c(C(=O)Nc4ccccc4)cnn32)c1OC (stereo not drawn) | · | · | -11 | · | ·
Cc1ccc(NC(=O)Cn2cc(C(=O)c3ccccc3)c3ccccc32)cc1 | · | · | -91* | · | ·
Nc1ccc(-c2nc3ccc(-c4nc5ccc(N)cc5[nH]4)cc3[nH]2)cc1 | 0 | -7 | · | · | ·
COc1cccc(N2CCN(S(=O)(=O)c3ccc4[nH]c5c(c4c3)CCCC5)CC2)c1 | · | · | -17 | · | ·
CC1Cc2cc(S(=O)(=O)N3CCC(C(=O)N(C)Cc4ccccc4)CC3)ccc2N1C(=O)C1CC1 (stereo not drawn) | 15 | -4 | -25 | 10µM* | 13µM*
CCn1nc(CC(=O)O)c2ccccc2c1=O | -2 | 8 | 6 | -28% | 28%
CCOC(=O)C1CCN(C(=O)Cn2ncc3c4ccccc4n(Cc4ccccc4F)c3c2=O)CC1 | · | · | -8 | · | ·
O=C(Nc1ccccc1)c1ccc(S(=O)(=O)N2CCCC2)cc1 | -2 | -1 | -31 | 37% | ?
CCN1CCOC(=O)C1CC(=O)Nc1cc(Cl)ccc1C (stereo not drawn) | · | · | -1 | · | ·
Cc1cc2cc3c(cc2nc1SCC(=O)N1CCN(C(=O)c2ccco2)CC1)OCO3 | -3 | -6 | 12 | ? | 13µM*
CN(C)c1ccc(CNC(=O)C2CCN(c3nc4ccccc4[nH]3)CC2)cc1 | · | · | 0 | · | ·
CCOCCn1c(COc2ccc(C)cc2)nc2ccccc21 | 37* | 40* | 1 | 6% | 40%
Cc1ccc(S(=O)(=O)N2CCCc3cc(NS(=O)(=O)c4cccc(Cl)c4)ccc32)cc1 | · | · | -40 | · | ·
CCOc1cc(-c2ccccc2)nc(N)n1 | 49* | 106* | 7 | -8% | 130%
COc1ccc(C2C(C(=O)c3ccco3)=C(O)C(=O)N2c2nnc(C)s2)cc1OC (stereo not drawn) | -1 | 6 | -25 | 16% | -6%
COC(=O)C1=C(c2ccc(F)cc2OCc2ccccc2)C[C@@H]2CC[C@H]1N2C(=O)NCc1ccccc1 | · | · | -15 | 4.1µM* | 9.3µM*
Cc1cccc(NS(=O)(=O)Cc2ccccc2)n1 | -1 | -2 | 17 | 14% | -21%
NC(=O)C1CCN(c2ccc(S(=O)(=O)N3CCC(Cc4ccccc4)CC3)cn2)CC1 | -1 | -17 | -67* | -3% | 31%
CCN(CC)C(=O)COc1ccc(/C(C)=N/NC(=O)c2ccccc2O)cc1 | 28* | 46 | 27 | -9% | 10%
O=C(Nc1ccc(Oc2cccnc2)cc1)c1ccccc1Cl | 27* | 2 | ? | ? | 14%
SMILES | Cycloheximide cs | Shiga toxin inh | HCMV inh | Pf growth 96h | Pf growth 48h
Cc1nc2ccccn2c1C(=O)N/N=C/c1ccccc1 | 20* | 48 | -3 | 38% | -5%
O=S(=O)(c1ccc2c(c1)OCCO2)N1CCC(n2nnc3cc(C(F)(F)F)ccc32)CC1 | -3 | -3 | -39 | 21% | 13µM*
C/C(Cn1cnc([N+](=O)[O-])n1)=N\NC(=O)c1ccc(Br)cc1 | 18* | 44* | -26 | -12% | 11%
COC(=O)C1=C(C)NC(C)=C(C(=O)OCC2CCCO2)C1c1cccc(Br)c1 (stereo not drawn) | 3 | -31 | -5 | ? | 9.3µM*
CC(C)C[C@H](NC(=O)c1nc[nH]c1C(=O)N[C@@H](CCCCNC(=O)OC(C)(C)C)C(=O)OC(C)(C)C)C(=O)OC(C)(C)C | -2 | -3 | ? | 2.1µM* | 3.7µM*
COc1ccc(C(=O)/C=C/Nc2ccc(C)cn2)cc1OC | 38* | 75* | 53 | 24% | 281%
CC(C)Cn1c(N)c(C(=O)NCCN2CCOCC2)c2nc3ccccc3nc21 | -2 | -1 | ? | 18% | 3.7µM*
COc1ccc(-c2cc(=Nc3cccc(C(=O)O)c3)c3cc(C)ccc3o2)cc1 | 59* | 98* | 1 | 319% | 374%
CCc1ccc(C(=O)Nc2cc(C)on2)o1 | 25 | 89* | 66 | 36% | 73%
CCn1c(=O)n(CC)c2cc(N3CCCCC3)c(NC(=O)Nc3ccccc3C(F)(F)F)cc21 | · | · | -37 | · | ·
COc1ccc(C(O)c2ccccc2OP(=O)(N(C)C)N(C)C)cc1 (stereo not drawn) | -3 | 9 | 69 | -16% | -1%
FC(F)(F)c1cccc(-c2nnn3c2nc(NC2CCCCC2)c2ccccc23)c1 | · | · | 43 | · | ·
Fc1ccc(C(CCCn2nnc(-c3cccnc3)n2)c2ccc(F)cc2)cc1 | 8 | 40 | -76* | -9% | 15µM*
S=c1[nH]nc(CN2CCCCC2)n1Cc1ccccc1 | -4 | 10 | -82* | 2% | 3.7µM*
N[C@@H](Cn1c2c(c(=O)[nH]c1=O)CCC2)C(=O)O | -3 | 5 | · | · | ·
Cc1cc(-c2ccccc2)nc(SCc2ccc(C(=O)O)cc2)n1 | -1 | 1 | 49 | 309% | 7%
CN(C)c1ccc(C=Nc2ccccc2C(N)=O)cc1 | 26* | 39 | 44 | 30% | 12%
S=c1[nH]nc(-c2ccc(Cl)cc2)n1Cc1ccccc1 | 0 | -14 | ? | 0% | 7%
CCN(CC)C(=O)C1CCCN(c2ncnc3c2cnn3-c2ccc(Cl)cc2)C1 (stereo not drawn) | 23* | 62* | -68* | 92% | 33%
O=C(Nc1ccc(Cl)c(C(F)(F)F)c1)c1nc2ccccc2nc1N1CCCCC1 | · | · | -39 | · | ·
CC(=O)Nc1nc(C2COc3ccccc3O2)cs1 (stereo not drawn) | 32* | 50* | 99 | 239% | 184%
CN(C)C(=O)COc1ccc(Oc2ccccc2)cc1 | 31* | 41* | -32 | 23% | 0%
Cc1nn(C2CCS(=O)(=O)C2)c(Cl)c1/C=C/C(=O)OCC(=O)c1c[nH]c2ccccc12 (stereo not drawn) | -3 | -2 | 12 | ? | ?
CCN(CC)CCCN1CC(O)=C(c2nc3ccccc3s2)C1=N | -4 | -11 | 77 | · | ?
O=C(Nc1ccccc1-c1ccccc1)c1ccc(NC(=O)c2ccco2)cc1 | -1 | -15 | -30 | · | 12µM*
SMILES | Cycloheximide cs | Shiga toxin inh | HCMV inh | Pf growth 96h | Pf growth 48h
CCOc1ccc(NS(=O)(=O)c2ccc(C(=O)NCC(c3ccc(OC)cc3)N3CCCC3)cc2)cc1 (stereo not drawn) | · | · | -26 | 13µM* | 13µM*
CCCCCn1nc(C)c(/C=N\NC(=O)c2cc(C)oc2C)c1C | 18* | 44* | -4 | -26% | 13µM*
O=C(CCC1CCCN(C(=O)CCN2CCCCC2=O)C1)NCc1ccccc1F (stereo not drawn) | 14* | -11 | -105* | 21% | 29%
COC(=O)c1ccccc1NC(=S)NC(NC(=O)c1ccco1)C(Cl)(Cl)Cl (stereo not drawn) | 18 | -2 | 2 | 102% | 36%
COc1ccc2[nH]cc(C(=O)CN3CCCC(C)C3)c2c1 (stereo not drawn) | -1 | 15 | 39 | 22% | -6%
Cc1nc(-c2ccc(S(=O)(=O)Nc3ccc(C#N)cc3)cc2)co1 | · | · | -3 | · | ·
CC1(C2CCC3C4CCC5CC6(CCC5(C)C4C(=O)CC32C)OCCO6)OCCO1 (stereo not drawn) | · | · | -99* | · | ·

Screens (PubChem)
